In PubChem BioAssay (NCATS):
Values without a mark were called inactive. Calls of active or inactive are those of the source. How the calls were made is not given here.

system: HIV-1 nucleocapsid protein NCp7 (binding to TG oligonucleotide); experiment: HIV Nucleocapsid (AID 346); settings: HIV-1 NC / fluorescein-TGTGTGTG probe, fluorescence polarization;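 further: potency is for inhibitors that block NC binding and lower polarization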
Method in brief: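 NCp7 100 nM + fluorescein TG4xF 10 nM; Hepes pH 7.5/250mM NaCl/1uM ZnCl2/0.004% PEG 20000; 1 hr RT; FP, 45 s exposure; oligo-only wells as negative control.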
Potency means the concentration at half of the fitted maximal effect.

Row | Compound | Potency
1 | CN1CCN(c2ncnc3ccc(-c4ccccc4C(F)(F)F)cc23)CC1 | > 20 µM
2 | c1cncc(CNc2ccnc(-c3cccnc3)n2)c1 | > 20 µM
3 | c1ccc(CNc2ncncc2-c2ccoc2)cc1 | > 20 µM
4 | N#Cc1ccc(CN2CCC3(CC2)CCN(S(=O)(=O)c2ccccc2)CC3)cc1 | > 20 µM
5 | CC(=O)N1CCC2(CC1)CCN(c1ccc(-c3ccccc3)cc1)CC2 | > 20 µM
6 | O=C(c1csnn1)N1CCC2(CC1)CCN(c1ccccn1)CC2 | > 20 µM
7 | CN1CCN(c2ncc3nc(-c4cn(C)c5ccccc45)c(=O)n(C[C@H]4CCCO4)c3n2)CC1 | > 20 µM
8 | FC(F)(F)c1ccccc1-c1cc(NCc2ccccc2)ncn1 | > 20 µM
9 | COc1ccc(CNc2nc(-c3ccc4c(c3)OCO4)nc3ccccc23)c(OC)c1 | > 20 µM
10 | Cn1c(=O)c(-c2ccc(Cl)cc2)nc2cnc(N3CCOCC3)nc21 | > 20 µM
11 | CS(=O)(=O)N1CCC2(CCCN(c3ccncc3)C2)CC1 | > 20 µM
12 | Cc1ccccc1-c1ccc2ncnc(N3CCN(C)CC3)c2c1 | > 20 µM
13 | CN1CCN(c2ncc3nc(-c4ccccc4)c(=O)n(-c4ccccc4)c3n2)CC1 | > 20 µM
14 | COc1ccc(C(=O)N2CCC3(CC2)CCN(c2ccncc2)CC3)cc1 | > 20 µM
15 | COc1ccc(Oc2ncc3nc(-c4ccc(OC)cc4)c(=O)n(CCC#N)c3n2)cc1 | > 20 µM
16 | c1csc(CNc2cc(-c3ccoc3)ncn2)c1 | > 20 µM
17 | COc1ncc2nc(C)c(=O)n(-c3ccccc3)c2n1 | > 20 µM
18 | Cn1cccc1C(=O)N1CCC2(CC1)CN(C(=O)Nc1cccc(F)c1)C2 | > 20 µM
19 | Cc1cnc(CNc2ncncc2-c2ccccc2C)cn1 | > 20 µM
20 | Cc1noc(C)c1C(=O)N1CCC[C@@]2(CCN(C(=O)Nc3cccc(C#N)c3)C2)C1 | > 20 µM

Row | Compound | Potency
21 | Cc1nc2cnc(Oc3ccccc3)nc2n(C)c1=O | > 20 µM
22 | COc1cccc(Nc2ncc3nc(-c4ccccc4)c(=O)n(C4CC4)c3n2)c1 | > 20 µM
23 | Cc1cnc(CNc2cc(-c3c(C)noc3C)ncn2)cn1 | > 20 µM
24 | CN1CCCC2(CCN(C(=O)c3cccn3C)CC2)C1 | > 20 µM
25 | COCCn1c(=O)c(-c2cccs2)nc2cnc(N3CCOCC3)nc21 | > 20 µM
26 | COc1cccc(Cn2c(=O)cnc3cnc(Nc4ccccc4)nc32)c1 | 4.95 µM (active)
27 | Cc1cnc(CNc2cc(-c3ccc(C(=O)N(C)C)cc3)ncn2)cn1 | > 20 µM
28 | CCNc1ncc2nc(-c3ccc(F)cc3)c(=O)n(-c3ccccc3)c2n1 | > 20 µM
29 | O=S(=O)(c1ccccc1)N1CCC2(CCCN(c3ccccn3)C2)CC1 | > 4 µM
30 | O=c1c(CCc2ccccc2)nc2cnc(Oc3cccc(Cl)c3)nc2n1C[C@H]1CCCO1 | > 20 µM
31 | COc1cccc(Nc2ncc3nc(CCc4ccccc4)c(=O)n(C4CC4)c3n2)c1 | > 4 µM
32 | CN(C)c1ncc2nc(-c3ccc(Cl)cc3)c(=O)n(C[C@H]3CCCO3)c2n1 | > 20 µM
33 | COc1ccc(-c2nc3cnc(N(C)C)nc3n(CCc3ccccc3)c2=O)cc1 | > 4 µM
34 | COc1cccc(Cn2c(=O)c(-c3cccs3)nc3cnc(Nc4cccc(OC)c4)nc32)c1 | > 20 µM
35 | COc1ccccc1CN1CC[C@@]2(CCCN(C(=O)c3ccncc3)C2)C1 | > 20 µM
36 | FC(F)(F)c1ccccc1-c1nc(NC2CCNCC2)c2ccccc2n1 | > 20 µM
37 | CNc1ncnc2ccc(-c3ccccc3C)cc12 | > 20 µM
38 | COc1cccc(-c2cncnc2NCc2cnc(C)cn2)c1 | > 20 µM
39 | Cc1nc2cnc(N3CCN(C)CC3)nc2n(CCC#N)c1=O | > 20 µM
40 | N#Cc1cccc(-c2nc(NCc3cccs3)c3ccccc3n2)c1 | > 20 µM
